KB-V1 MDR tox = KB-V1 MDR subline cytotoxicity; 400,000 tested, 3.4% active; Potency, µM (top dose mostly 46.1 µM), actives largely listed as cytotoxic; AID 1347076; KB-V1 MDR cells viability, CellTiter-Glo, 72 h; further: on the % scale 0 is the no-effect control and ±100 the full control effect; nearly all actives have a fitted effect of over 60% in size
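KB-V1 cells (P-gp-expressing MDR subline of KB-3-1) in phenol-red-free DMEM with 10% FBS were exposed to library compounds over a concentration series for 72 h at 37 degrees C. Viability read by CellTiter-Glo luminescence; concentration-effect curves fitted after normalization.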
HT1080 IDH1KD tx = toxicity to HT-1080 IDH1 knockdown cells (counter line) | HT-1080 IDH1 knockdown viability, ATP luminescence, 48 h | Potency, µM (highest dose often 46.1 µM), without a hit: at the top dose activity, negative = toxicity, hits mostly cytotoxic | 360,000 tested, 2% active;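 further: 0% = DMSO wells and -100% = cell-free medium wells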
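IDH1KD HT-1080 cells, 750/well, RPMI + 5% FBS; compound pinned after 2 h settling; 48 h, 37 °C; CellTiter-Glo luminescence; % activity normalised to DMSO and no-cell wells; curves fitted, classed by r2 and efficacy.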
KB-3-1 tox = kills parental KB-3-1 adenocarcinoma cells; KB-3-1 viability, CellTiter-Glo ATP luminescence, 72 h; Potency, µM (titrated, usually from 46.1 µM), actives largely listed as cytotoxic; 400,000 tested, 1.4% active; AID 1347075; further: on the % scale 0 is the no-effect control and ±100 the full control effect; nearly all actives have a fitted effect of over 60% in size
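KB-3-1 cells, DMEM (no phenol red) + 10% FBS; compound by pin transfer, 72 h, 37 °C. Readout: CellTiter-Glo luminescence after 10 min. Data normalized, curve-fitted.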
HT1080-NT tox = kills 2HG-producing HT-1080-NT fibrosarcoma cells; 360,000 tested, 1.6% active; Potency, µM (doses to about 46.1 µM), for the others: at the highest dose activity, negative = less viability, most hits filed as cytotoxic; HT-1080-NT fibrosarcoma viability, CellTiter-Glo ATP luminescence, 48 h;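 further: NT is the 2HG producing partner of a matched IDH1 knockdown line; 0% = DMSO-treated cells and -100% = media-only wells without cells; nearly all actives have a fitted effect of over 55% in size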
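Toxicity toward the 2HG-producing NT line was scored as %Activity, normalised to DMSO and no-cell wells, from CellTiter-Glo luminescence after 48 hours' treatment.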
MCF10A rereplic = induces DNA re-replication in MCF 10a normal breast cells; 350,000 tested, 2.9% active; MCF 10A DNA re-replication, Hoechst nuclear intensity, 48 h; Potency, µM (titrated, usually from 46.1 µM), for the others: top-dose activity, positive = re-replication, actives largely listed as activators; further: % of control where 0% means no effect; nearly all actives have a fitted effect of over 50% in size
SW480 rereplic = DNA re-replication induction in SW480 cells; SW480 DNA re-replication, Hoechst DNA content imaging, 48 h; Potency, µM (series often up to 46.1 µM), without a hit: top-dose re-replication activation, most hits filed as activators; 340,000 tested, 1.8% active; AID 624297; further: % of control where 0% means no effect; nearly all actives have a fitted effect of over 55% in size
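Image-based DNA-content assay: after two days of treatment, nuclei were labelled with the DNA dye Hoechst and imaged, and hits were compounds raising the count of nuclei showing high fluorescence intensity.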
* hit, by the source's call; i = inactive; u = inconclusive; x = no result shown; ! = not active in a repeat; [ ] = another dose, or the depositor's remark. Sampled rows, rich in hits. Any-hit rate of the full collection: about 7.9%. The call rests on the fitted dose curve; in most records, active means well fitted curve in the direction sought with a large enough effect; inconclusive means small, poorly fitted or top-dose-only effect, or another doubt; inactive means no such curve, though single readings can be large; an effect the other way counts as inactive or inconclusive. Potency means the concentration at half of the fitted maximal effect.

SMILES | KB-V1 MDR tox | HT1080 IDH1KD tx | KB-3-1 tox | HT1080-NT tox | MCF10A rereplic | SW480 rereplic
O=C(O)c1ccccc1Nc1ccc([N+](=O)[O-])cc1 | u | u | 9.2µM* | u | 10% | 2%
Cc1c(NC(=O)c2cccc(S(=O)(=O)N(C)c3ccccc3)c2)c(=O)n(-c2ccccc2)n1C | u | 18% | i | 7% | -5% | -13%
COC(=O)[C@@]1(Cc2ccc(OC)cc2)[C@H]2c3cc(C(=O)N(C)C)n(C[C@H](O)CO)c3C[C@H]2CN1C(=O)c1ccccc1 | i | 12% | i | 20% | 0% | 2%
CC1(C)CC(n2c(NCCO)nc3c(c2=O)C2(CCCC2)Cc2ccccc2-3)CCO1 (stereo not given) | i | 4%[9.24 µM] | i | u | -2% | -2%
O=C(Cn1cc(S(=O)(=O)Cc2ccccc2)c2ccccc21)Nc1ccccc1 | 18µM* | 0% | i | -17% | 22% | -2%
Cc1ccccc1SCC(=O)NNC(=O)c1ccccc1O | i | -26% | i | -24% | -8% | 13µM*
Cc1ccc2nc3c(cc(C(=O)NCCc4ccccc4)c(=N)n3CCN3CCOCC3)c(=O)n2c1 | u | u | i | -16% | 18µM* | 5.2µM*
CN(Cc1ccccc1)C(=O)CC(c1ccccc1)c1cc(Cl)ccc1O (stereo not given) | 13µM* | u | u | u | u | u
COc1cc(CCC(=O)OCC(=O)NCC2CCCCC2)cc(OC)c1OC | i | 4% | i | 1% | 0% | -4%
COc1cc(NC(=O)SC2=NCCS2)cc(OC)c1 | i | 17% | i | 10% | 0% | -11%
O=c1oc2ccccc2c2[nH]ccc12 | i | -9% | i | -4% | 24% | -1%
Cc1ccc(S(=O)(=O)N(C)C)cc1NC(=O)C(C)N(C)CCOc1ccc(Cl)cc1 (stereo not given) | u | -21% | i | -2% | 18µM* | u
CCc1ccc(N=C2NC(=O)/C(=C/c3cc(Br)c(OCC(=O)O)c(OC)c3)S2)cc1 | u | -1% | i | -2% | u | -61%[1.84 µM]
Cc1cc(C)cc(N(CC(=O)NCC2CCCO2)C(=O)CN2C(=O)COc3ccccc32)c1 (stereo not given) | 13µM* | 3% | i | -2% | -1% | 0%
CCOC(=O)C(=CNc1ccccc1Cl)C(=O)OCC | i | 1% | i | 11% | 1% | -3%
CC(=O)Nc1cccc(NC(=O)CSc2nnc3ccccn23)c1 | i | 12% | i | 14% | -3% | -3%
Cc1cccnc1C(NC(=O)C1CCN(Cc2cn(C)c3ccccc23)CC1)c1ccc(Cl)cc1 (stereo not given) | u | u | u | 12µM* | x | x
COc1ccc(C(C)=O)cc1CSc1nnc(C)n1-c1ccccc1 | 21µM* | -2% | i | 0% | 2% | -3%
C[C@@H]1CN([C@H](C)CO)S(=O)(=O)c2ccc(Br)cc2O[C@@H]1CN(C)Cc1ccc(-c2ccccc2)cc1 | i | 16µM* | i | 18µM* | x | x
CCCCCC(=O)Nc1cc(S(=O)(=O)N2CCOCC2)ccc1N1CCCC1 | i | 1% | i | 10% | 0% | -7%
O=C(c1cc2ccccc2o1)N1CCN=C1SCc1cccc(F)c1 | i | 2% | i | -4% | 2% | 1%
COc1ccc(/C=C2/Sc3ccc(C(=O)NCCCN4CCOCC4)cc3NC2=O)cc1OC | i | 21µM* | u | u | 18µM* | 21µM*
CCn1c(SCC(=O)c2[nH]c(C)c(C(C)=O)c2C)nnc1-c1cccs1 | 2.6µM* | -10% | u | -2% | 1% | -1%
CN(C)c1ccc(/C=C/c2ccnc3c(O)cccc23)cc1 | i | x | u | x | x | x
O=C1OC(c2ccccc2)(c2ccc(O)cc2)c2ccccc21 (stereo not given) | i | u | i | 21µM* | u | 0%
SMILES | KB-V1 MDR tox | HT1080 IDH1KD tx | KB-3-1 tox | HT1080-NT tox | MCF10A rereplic | SW480 rereplic
NS(=O)(=O)c1ccc(NC(=O)c2cc(Cl)ccc2Cl)cc1 | i | -6% | i | -6% | 19% | 1%
CCCCCc1nnc(NS(C)(=O)=O)s1 | i | 17% | i | 10% | 18% | -1%
Cc1ccsc1CNc1ncnc2ccc(-c3c(C)noc3C)cc12 | u | x | u | x | 5.8µM* | -1%
Cc1cc(C(=O)NCC(c2ccco2)N2CCCC2)c2ccccc2n1 (stereo not given) | i | 6% | i | 0%[9.24 µM] | 1% | -1%
Cc1c(Cl)cccc1Nc1nn2c(=O)c3ccc(C(=O)NCCc4ccccc4)cc3nc2s1 | i | x | i | x | x | x
COc1ccc(-c2noc(-c3ccc(N4CCCC4)c([N+](=O)[O-])c3)n2)cc1OC | u | x | i | x | x | x
COc1ccc(-n2c(-c3cccc(F)c3)nc3c(cnn3-c3ccc(C)cc3)c2=O)cc1 | u | x | i | x | x | x
Cc1ccc(S(=O)(=O)Oc2ccccc2/C=N/NC(N)=S)cc1 | u | u | 6.5µM* | 4.5µM* | u | 38%
Cn1ncc2c(O/N=C(\N)c3ccc(C(F)(F)F)cc3)ncnc21 | u | 16µM* | u | 21µM* | u | 7.3µM*
OCCNCc1cc(Br)ccc1OCc1ccc(Cl)cc1 | 9.2µM* | 2% | i | -1% | 10% | 14%
CCOC(=O)/C=c1\s/c(=C\c2ccc3cc(OC)ccc3c2)c(=O)n1CC(=O)NCc1ccc2c(c1)OCO2 | u | 9% | 18µM* | 12% | 18% | 5%
O=C(COc1cccc(Br)c1)Nc1ccc(Cl)c(S(=O)(=O)N2CCOCC2)c1 | u | -10% | i | 16µM* | u | -1%
O=C(CCc1nc2cccnc2n1Cc1cccs1)Nc1cccc(C(F)(F)F)c1 | i | x | i | x | x | x
CCN(CC(=O)Nc1ccccc1OC)CC(=O)Nc1ccccc1-c1ccccc1 | 8.2µM* | 7.3µM* | 21µM* | 15µM* | 15µM* | u
Cn1cc(/C=C(\NC(=O)c2ccccc2)C(=O)NCCCN2CCOCC2)c2ccccc21 | i | -13% | i | -2% | 3% | 0%

Screening results (PubChem)
